Drawing on PubChem BioAssay (NCI), this text covers growth for 13 compounds.

The panel holds about 83,000 compounds, 20% with a hit somewhere; the sample as a whole holds those more often.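 Cell lines were cultured in 96-well plates, exposed to a single compound concentration, and assessed for percent growth 48 hours later.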 A number with no mark means an inactive call. Activity calls are given as the source filed them. Rule for the calls: active = growth percent below 10; inactive = the rest.

This test concerns UACC-62 melanoma. The experiment in a line: NCI-60 one-dose screen, 48 h (100 = growth as untreated, 0 = no growth, -100 = all killed). As to conditions: 10 µM.
Regarding `C=C(C(=O)c1ccccc1)C(NC(C)(C)C)c1ccccc1` (stereo not drawn), the growth was 0.104% (active). Then `O=c1c2ccccc2nc(SCCN2CCCCC2)n1CCc1ccccc1`, with 97.8%. Then `N=c1c2c(-c3ccccc3)c(-c3ccccc3)n(Cc3ccccc3)c2ncn1CCCO`, with 44.2%. Then `COc1cc(/C=C2\Oc3cc(OCC(=O)c4ccccc4)ccc3C2=O)cc(OC)c1OC`, with 96.7%. In the case of `Cc1ccc(NC(=O)CSc2nc3ccccc3c(=O)n2CCc2ccccc2)c(C(=O)O)c1`, the growth is 99.9%.

For `O=C(Nc1nc2ccc(F)cc2s1)c1cc(-c2ccc(F)cc2)n2nc(-c3ccccc3)cc2n1`, the growth is 66.3%. Then `CN1CCCNc2c(c(=O)c2=O)NCCCN(C)CCCNc2c(c(=O)c2=O)NCCCN(C)CCCNc2c(c(=O)c2=O)NCCCN(C)CCCNc2c(c(=O)c2=O)NCCCN(C)CCCNc2c(c(=O)c2=O)NCCCN(C)CCCNc2c(c(=O)c2=O)NCCCN(C)CCCNc2c(c(=O)c2=O)NCCC1`, with 43.7%; and `CCN1CCC2(CC1)OC(c1ccccc1)C(c1ccccc1)O2` (stereo not drawn), with 115%. Turning to `O=C(O)c1ccc(Cl)cc1Nc1ccc(F)cc1`, the growth is 92.4%. For the compound `CCCCCC(=O)c1ccc(OCCCN2CCN(C(=O)OCC)CC2)cc1`, the growth is 87%. Then `COc1ccc(NC(=O)CSc2nc3ccccc3c(=O)n2CCc2ccccc2)cc1`, with 89.8%; and `COc1ccc(-c2nnc(-c3c(-c4ccccc4)nc4ncccn34)o2)cc1OC`, with 102%. Then `COc1ccc2nc3cc(Cl)ccc3c(NCCNCC(C)O)c2c1` (stereo not drawn), with 54.1%.
